Bioassay records: PubChem, National Center for Advancing Translational Sciences (NCATS)
Rows were chosen to be rich in hits. Some 1.7% of all compounds tested hit in one or more screens of this group.
KCNH2 3.1 inh = blocks the human KCNH2 3.1 channel isoform; U2OS KCNH2 3.1, thallium flux FluxOr; stronger effect = lower value; hit rate 0.95% among 340,000; activity change, % (tested at about 1.8 µM);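 active = maximum activity change below -70%; inconclusive = maximum activity change from -70% to -50%; inactive = maximum activity change above -50%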;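 note: thallium influx rate constant from kinetic fluorescence after stimulation buffer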
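U2OS cells transduced with KCNH2 3.1 mutant virus (1.77 x 10^8 /mL, 4 h), plated overnight at 37 C, loaded 45 min with FluxOr dye plus Red40 quencher. Thallium flux rate constant from kinetic reads after stimulation buffer, normalised to controls.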
pAkt inh = blocks phosphorylation of Akt | Neuro2A IGF-stimulated pAkt S473 HTRF, 20 min; stronger effect = lower value | activity change, % for hits at 50 µM | hit rate 0.32% among 360,000; in the data active = activity change below about -80%; inconclusive = mostly about -51% to -80%
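Neuro2A cells (4,500/well, DMEM with 0.5% FBS) were treated with compound at a single 50 µM final concentration, stimulated with 6 nM IGF for 20 min at 37 °C, and lysed. Phospho-Akt Ser473 was read by HTRF as 665/615 ratio ×10^4.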
KCNH2 WT inh = blocks the wildtype human KCNH2 potassium channel. Q12809. U2OS, BacMam KCNH2, thallium flux FluxOr; stronger effect = lower value. activity change, % at 1.84 µM. hit rate 0.37% among 340,000. AID 720551;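 active = maximum activity change below -70%; inconclusive = maximum activity change between -70% and -50%; inactive = maximum activity change above -50%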
Target sequence (Q12809 whole entry, looked up): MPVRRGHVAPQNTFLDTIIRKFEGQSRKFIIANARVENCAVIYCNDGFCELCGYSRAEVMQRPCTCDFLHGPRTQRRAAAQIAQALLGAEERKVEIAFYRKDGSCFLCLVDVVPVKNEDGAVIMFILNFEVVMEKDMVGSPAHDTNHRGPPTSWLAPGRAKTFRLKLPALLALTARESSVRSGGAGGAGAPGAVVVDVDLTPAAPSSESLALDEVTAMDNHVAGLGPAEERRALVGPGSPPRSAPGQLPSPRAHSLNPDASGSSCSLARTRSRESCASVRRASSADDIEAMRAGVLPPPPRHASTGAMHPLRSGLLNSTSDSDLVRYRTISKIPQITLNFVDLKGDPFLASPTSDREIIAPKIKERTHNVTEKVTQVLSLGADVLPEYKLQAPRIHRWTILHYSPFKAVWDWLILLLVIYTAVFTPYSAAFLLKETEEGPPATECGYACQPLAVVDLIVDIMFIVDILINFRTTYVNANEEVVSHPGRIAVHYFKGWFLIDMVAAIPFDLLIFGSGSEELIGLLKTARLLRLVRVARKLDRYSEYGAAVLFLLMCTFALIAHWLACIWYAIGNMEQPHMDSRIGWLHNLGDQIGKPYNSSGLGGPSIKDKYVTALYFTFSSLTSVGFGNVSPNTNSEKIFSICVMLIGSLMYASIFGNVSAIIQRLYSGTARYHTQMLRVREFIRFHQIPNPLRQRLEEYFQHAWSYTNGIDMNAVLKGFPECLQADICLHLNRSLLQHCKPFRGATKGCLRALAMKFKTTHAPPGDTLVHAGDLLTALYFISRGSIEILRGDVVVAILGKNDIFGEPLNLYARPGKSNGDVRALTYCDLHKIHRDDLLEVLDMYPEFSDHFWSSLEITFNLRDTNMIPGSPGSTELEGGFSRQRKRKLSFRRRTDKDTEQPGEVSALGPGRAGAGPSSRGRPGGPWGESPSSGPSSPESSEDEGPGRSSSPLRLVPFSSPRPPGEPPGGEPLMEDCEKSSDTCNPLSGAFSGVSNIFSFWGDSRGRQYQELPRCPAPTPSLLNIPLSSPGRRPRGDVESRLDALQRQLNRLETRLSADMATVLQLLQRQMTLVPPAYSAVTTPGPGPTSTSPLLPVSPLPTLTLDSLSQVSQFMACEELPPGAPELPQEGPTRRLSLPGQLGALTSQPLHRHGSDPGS
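U2OS cells were transduced with wild-type KCNH2 virus (2.03 x 10^8 / mL) for 4 h at room temperature, then cultured overnight at 37 C. Thallium flux was read with FluxOr dye. Rate constants were normalized to DMSO controls.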
RXFP1 antagonist = RXFP1 (human) relaxin receptor antagonism. activity change, negative = inhibition, % at 57.5 µM. HEK293-RXFP1, relaxin-stimulated cAMP HTRF, 30 min; stronger effect = lower value. Q9HBX9. hit rate 0.59% among 350,000;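 active = activity change of -60% or lower, but not beyond a set lower limit; inconclusive = change between -60% and -40%, or beyond the set limit; inactive = change above -40%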
RXFP1 agonist = agonists of human relaxin receptor RXFP1; hit rate 0.3% among 370,000; HEK293T-RXFP1 cAMP TR-FRET, 30 min; response scale: percent of porcine relaxin response, buffer zero; Potency, µM (doses to about 57.5 µM), hits mostly activators; Q9HBX9; AID 2676; active = well fitted activation curve with a large enough effect; inconclusive = small, poorly fitted or top-dose-only effect; note: nearly all actives have a fitted effect of over 60% in size
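HEK293T cells stably expressing RXFP1 were pretreated with the PDE4 inhibitor Ro 20174, exposed to compounds for 30 min at 37C, lysed, and cAMP was read by TR-FRET. Data normalized to buffer (basal) and 29 nM porcine relaxin (100%).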
Numbers stand for hits.

COc1ccc(-c2c(-c3cc(OC)cc(OC)c3)n(C)c3ccc(Br)cc23)cc1 was read as pAkt inh inactive and RXFP1 agonist inactive.
For O=C(N/C(=C\c1ccccc1)C(=O)N1CCOCC1)c1ccc(Br)o1 the results were KCNH2 3.1 inh inactive, pAkt inh inactive, KCNH2 WT inh inactive, RXFP1 antagonist -70 and RXFP1 agonist inactive.
O=[N+]([O-])c1cccc(N/N=C/c2cccc(O)c2O)c1 was read as KCNH2 3.1 inh inactive, pAkt inh inactive, KCNH2 WT inh inactive, RXFP1 antagonist -87 and RXFP1 agonist inactive.
Cc1ccc(S(=O)(=O)/N=C(/Nc2ccc(F)cc2F)c2ccccc2)cc1 was read as KCNH2 3.1 inh inactive, pAkt inh inactive, KCNH2 WT inh inactive, RXFP1 antagonist -64.5 and RXFP1 agonist inactive.
For CCOC(=O)C1CCN(c2c(N3CCCC(C(=O)OCC)C3)c(=O)c2=O)CC1 (stereo not drawn) the results were KCNH2 3.1 inh inactive, pAkt inh inactive, KCNH2 WT inh inactive and RXFP1 agonist inactive.
For COC(=O)C(O)(CC(=O)Nc1ccccc1OC)C(F)(F)F (stereo not drawn) the results were KCNH2 3.1 inh inactive, pAkt inh -99%, KCNH2 WT inh inactive, RXFP1 antagonist inactive and RXFP1 agonist inactive.
`Cc1ccc(S(=O)(=O)CC(O)CN2CCCC2=O)cc1` (stereo not drawn) gave KCNH2 3.1 inh inactive, pAkt inh -117%, KCNH2 WT inh inactive, RXFP1 antagonist inactive and RXFP1 agonist inactive.
CC(=O)Nc1ccc(SCc2csc(C)n2)cc1 was read as KCNH2 3.1 inh inactive, pAkt inh inactive, KCNH2 WT inh inactive, RXFP1 antagonist inactive and RXFP1 agonist inactive.
CCCn1ncc(CN2CCC(n3nccc3NC(=O)c3ccccc3Cl)CC2)c1C was read as KCNH2 3.1 inh inconclusive, pAkt inh inactive, KCNH2 WT inh -88, RXFP1 antagonist inactive and RXFP1 agonist inactive.
`N#CC(C#N)=C1C=CC=CN1/C(=C\c1ccccc1Cl)C(=O)c1ccccc1` gave KCNH2 3.1 inh inactive, pAkt inh inactive, KCNH2 WT inh inactive, RXFP1 antagonist -82 and RXFP1 agonist inactive.
For Cc1ccc(C)c(NC(=O)CCN2CC(C)CC(C)C2)c1 (stereo not drawn) the results were KCNH2 3.1 inh -73.4, pAkt inh inactive, KCNH2 WT inh inactive, RXFP1 antagonist inactive and RXFP1 agonist inactive.
Screening CCOc1cc(-c2ccc(OC(=O)c3ccc(C)cc3)c(OC)c2)cc(=O)c2c(C)oc(C)c12 returned RXFP1 antagonist -64.1 and RXFP1 agonist inactive.
`Cc1ccc(S(=O)(=O)NCC(=O)OC2CCOC2=O)cc1` (stereo not drawn) gave KCNH2 3.1 inh -95, pAkt inh inactive, KCNH2 WT inh -126, RXFP1 antagonist inactive and RXFP1 agonist inactive.
Screening O=C(CCN1CCc2ccccc2CC1)c1ccc2c(c1)OCCO2 returned KCNH2 3.1 inh inactive, pAkt inh inactive, KCNH2 WT inh inactive, RXFP1 antagonist -64.7 and RXFP1 agonist inactive.
`CCOC(=O)C1CCCN(Cc2c(C(=O)N3CCCCC3)nc3c(C)cccn23)C1` (stereo not drawn) gave KCNH2 3.1 inh inactive, pAkt inh inactive, KCNH2 WT inh inactive, RXFP1 antagonist inactive and RXFP1 agonist inactive.
`O=C(Nc1ccc(Oc2ccc(Cl)cc2)cc1)c1ncn[nH]1` gave KCNH2 3.1 inh inactive, pAkt inh inactive, KCNH2 WT inh inactive, RXFP1 antagonist inactive and RXFP1 agonist inactive.
Screening CC1CCc2nn(CC(=O)NCc3ccc4c(c3)OCO4)cc2C1 (stereo not drawn) returned KCNH2 3.1 inh inactive, pAkt inh inactive, KCNH2 WT inh inactive, RXFP1 antagonist inactive and RXFP1 agonist inactive.
O=C(CN1CCN(CC(=O)Nc2ccc(Cl)cc2)CC1)Nc1ccc(F)cc1 was read as KCNH2 3.1 inh -117.6, pAkt inh inactive, KCNH2 WT inh -136.9, RXFP1 antagonist inactive and RXFP1 agonist inactive.
For Cc1cccc(OCCCC(=O)Nc2nnc(C3CCCO3)s2)c1C (stereo not drawn) the results were KCNH2 3.1 inh inactive, pAkt inh inactive, KCNH2 WT inh inactive, RXFP1 antagonist inactive and RXFP1 agonist inactive.
Screening CC(C)(C)n1cnc2cc(NCc3ccc(Br)cc3)ccc21 returned KCNH2 3.1 inh -95.7, pAkt inh inactive, KCNH2 WT inh inactive, RXFP1 antagonist inactive and RXFP1 agonist inactive.
`O=C(O)c1ccccc1NS(=O)(=O)c1cccc(C(F)(F)F)c1` gave KCNH2 3.1 inh inactive, pAkt inh inactive, KCNH2 WT inh inactive, RXFP1 antagonist inactive and RXFP1 agonist inactive.
CCc1ccc(NC(=O)Cn2nc3c4ccccc4n(Cc4ccccc4)cc-3c2=O)cc1 was read as RXFP1 antagonist inactive and RXFP1 agonist inactive.
`Cc1cc(NCCN2CCOCC2)c2ccc3ccccc3c2n1` gave KCNH2 3.1 inh inactive, pAkt inh inactive, KCNH2 WT inh inactive, RXFP1 antagonist inactive and RXFP1 agonist inactive.
`Clc1cccc(CN2C3=NCCCN3c3ccccc32)c1` gave KCNH2 3.1 inh inconclusive, pAkt inh inactive, KCNH2 WT inh inactive, RXFP1 antagonist inactive and RXFP1 agonist inactive.
For CCOC(=O)CSc1nnc(-c2cccs2)n1-c1ccccc1 the results were KCNH2 3.1 inh inactive, pAkt inh inactive, KCNH2 WT inh inactive, RXFP1 antagonist inactive and RXFP1 agonist inactive.
`COc1ccc(CCNC(=O)C2CCN(S(=O)(=O)c3ccc(C)cc3)CC2)cc1` gave KCNH2 3.1 inh inactive, pAkt inh inactive, KCNH2 WT inh inactive, RXFP1 antagonist inactive and RXFP1 agonist inactive.
Cc1c(NC(=O)c2cccc(F)c2)c(=O)n(-c2ccccc2)n1C was read as KCNH2 3.1 inh -109.1, pAkt inh inactive, KCNH2 WT inh inactive, RXFP1 antagonist inactive and RXFP1 agonist inactive.
CCOc1ccccc1N(C(=O)c1ccccc1Cl)C1=NC(C)(C)CS1 was read as KCNH2 3.1 inh inactive, pAkt inh inactive, KCNH2 WT inh inactive, RXFP1 antagonist inactive and RXFP1 agonist inactive.
Screening COC(=O)COc1ccc2c(-c3ccc(OC)cc3)cc(=O)oc2c1 returned KCNH2 3.1 inh -79.3, pAkt inh inactive, KCNH2 WT inh inconclusive, RXFP1 antagonist inactive and RXFP1 agonist inactive.
For O=[N+]([O-])c1ccc(/C=N\NS(=O)(=O)c2ccc(F)cc2)o1 the results were KCNH2 3.1 inh -84.9, pAkt inh inactive, KCNH2 WT inh inactive, RXFP1 antagonist inactive and RXFP1 agonist inactive.
Cc1ccc2oc(=O)c3cnn(CC(=O)NCCCOC(C)C)c3c2c1 was read as KCNH2 3.1 inh inactive, pAkt inh inactive, KCNH2 WT inh inactive, RXFP1 antagonist inactive and RXFP1 agonist inactive.
Screening COCCn1cnnc1SCC(=O)Nc1ccc(N2CCCCC2)cc1 returned KCNH2 3.1 inh inactive, pAkt inh inactive, KCNH2 WT inh inactive, RXFP1 antagonist inactive and RXFP1 agonist inactive.
Cc1ccc(-n2cc(CNCCN3CCOC3=O)c(-c3ccc(F)cc3)n2)cc1 was read as KCNH2 3.1 inh inactive, pAkt inh inactive, KCNH2 WT inh inactive, RXFP1 antagonist inactive and RXFP1 agonist inactive.
